Results taken from PubChem BioAssay (Tox21).
Values joined by “and” are separate entries in the source; they are usually repeats but may differ in a detail not shown here. Equal entries are not always repeated. Results filed as inconclusive are left out. Active and inactive are the calls of the source. Calls follow the shape of the dose curve; as a rule, active = well fitted curve in the direction sought with a large enough effect in the repeat runs; inconclusive = weak or mixed curves; inactive = no such curve, though single readings can be large; an effect the other way counts as inactive or inconclusive.

Key:
[1] = A CellTox Green Cytotoxicity Assay to monitor cytotoxicity in HEK293 cells - 32 hour (AID 1224881); also: nearly all actives have a fitted effect of over 40% in size; also: potency is read from the fitted curve at half-maximal effect
Procedure, shortened: (§1)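 Seeding of HEK293 cells together with cytotoxicity dye preceded a 5 h incubation at 37 C/5% CO2. Test compounds in DMSO were then added and fluorescence monitored across 40 h.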

[2] = A CellTox Green Cytotoxicity Assay to monitor cytotoxicity in HepG2 cells - 0 hour (AID 1224882); also: nearly all actives have a fitted effect of over 35% in size; also: potency is read from the fitted curve at half-maximal effect
Procedure, shortened: (§2)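 Nonlytic assay: viable cells exclude the dye, so fluorescence scales with cell death. HepG2 at 600 cells/well, compounds added after 5 h, signal read across 40 h.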

[3] = A CellTox Green Cytotoxicity Assay to monitor cytotoxicity in HepG2 cells - 32 hour (AID 1224883); also: nearly all actives have a fitted effect of over 50% in size; also: potency is read from the fitted curve at half-maximal effect
Procedure, shortened: as §2

[4] = A CellTox Green Cytotoxicity Assay to monitor cytotoxicity in HEK293 cells - 8 hour (AID 1224884); also: nearly all actives have a fitted effect of over 35% in size; also: potency is read from the fitted curve at half-maximal effect
Procedure, shortened: as §1

[5] = qHTS RealTime-Glo MT Cell Viability Assay in HepG2 cells - 16 hour (AID 1224885); also: nearly all actives have a fitted effect of over 50% in size; also: potency is read from the fitted curve at half-maximal effect
Procedure, shortened: (§3)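 Viability was tracked continuously by NanoLuc luminescence from prosubstrate reduced by living HepG2 cells, at successive time points over 40 h of compound exposure. Cells with reagent were preincubated 5 h at 37 °C before compound addition.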

[6] = qHTS RealTime-Glo MT Cell Viability Assay in HEK293 cells - 24 hour (AID 1224886); also: nearly all actives have a fitted effect of over 50% in size; also: potency is read from the fitted curve at half-maximal effect; as to activity change, negative = cytotoxicity: top concentration of the series differs between compounds
Procedure, shortened: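 Viability tracked continuously by luminescence as live cells reduce a prosubstrate for NanoLuc; HEK293 cells preincubated 5 h, compound-treated at 37 C, and read at 0, 8, 16, 24, 32 and 40 h.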

[7] = qHTS RealTime-Glo MT Cell Viability Assay in HEK293 cells - 8 hour (AID 1224887); also: nearly all actives have a fitted effect of over 50% in size; also: potency is read from the fitted curve at half-maximal effect; as to activity change, negative = cytotoxicity: top concentration of the series differs between compounds
Procedure, shortened: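 Tox21 screen in HEK293 using RealTime-Glo MT chemistry, with cells and reagent co-dispensed. Luminescence proportional to viable cell number was captured at intervals during 40 h compound exposure at 37 C.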

[8] = A CellTox Green Cytotoxicity Assay to monitor cytotoxicity in HEK293 cells - 16 hour (AID 1224888); also: nearly all actives have a fitted effect of over 35% in size; also: potency is read from the fitted curve at half-maximal effect
Procedure, shortened: as §1

[9] = qHTS RealTime-Glo MT Cell Viability Assay in HepG2 cells - 0 hour (AID 1224889); also: nearly all actives have a fitted effect of over 50% in size
Procedure, shortened: as §3

[10] = A CellTox Green Cytotoxicity Assay to monitor cytotoxicity in HepG2 cells - 8 hour (AID 1224890); also: nearly all actives have a fitted effect of over 45% in size; also: potency is read from the fitted curve at half-maximal effect
Procedure, shortened: as §2
% is scaled to controls: 0 for no effect and ±100 for the full control effect.

C1CCC(SSC2CCCCC2)CC1
inactive: Potency [1] | Potency [2] | Potency [3] | Potency [4] | Potency [5] | Potency [6] | Potency [7] | Potency [8] | Potency [9] | Potency [10]

NC[C@H]1O[C@H](O[C@H]2[C@H](O[C@@H]3O[C@H](CO)[C@@H](O)[C@H]3O)C(O)[C@H](N)C[C@@H]2N)[C@H](N)[C@@H](O)[C@@H]1O (some centres undefined)
inactive: cytotoxicity increase [1] -11.8% [at 6.97 µM] | cytotoxicity [2] 11.3% [at 6.97 µM] | cytotoxicity increase [3] 7.9% [at 6.97 µM] | cytotoxicity increase [4] -4.48% [at 6.97 µM] | activity change, negative = cytotoxic [5] 1.38% [at 6.97 µM] | activity change, negative = cytotoxicity [6] 4.78% [at 6.97 µM] | activity change, negative = cytotoxicity [7] -3.38% [at 6.97 µM] | activity change [8] -6.01% [at 6.97 µM, active compounds read high] | activity change, negative = cytotoxicity [9] 1.18% [at 6.97 µM] | cytotoxicity increase [10] 12.8% [at 6.97 µM]

Nc1ccc(NCCO)c([N+](=O)[O-])c1
inactive: Potency [1] | Potency [2] | Potency [3] | Potency [4] | Potency [5] | Potency [6] | Potency [7] | Potency [8] | Potency [9] | Potency [10]

O[C@@H]([C@H](O)[C@H](O)CBr)[C@H](O)CBr
inactive: Potency [1] | Potency [2] | Potency [3] | Potency [4] | Potency [5] | Potency [6] | Potency [7] | Potency [8] | Potency [9] | Potency [10]

C[C@H]1NCc2cc(-c3ccc4c(=O)c(C(=O)O)cn(C5CC5)c4c3OC(F)F)ccc21
inactive: cytotoxicity increase [1] -2.38% [at 15.8 µM] | cytotoxicity [2] -0.836% [at 15.8 µM] | cytotoxicity increase [3] -4.67% [at 15.8 µM] | cytotoxicity increase [4] -4.13% [at 15.8 µM] | activity change, negative = cytotoxic [5] -14.5% [at 15.8 µM] | activity change, negative = cytotoxicity [6] -3.25% [at 15.8 µM] | activity change, negative = cytotoxicity [7] -3.93% [at 15.8 µM] | activity change [8] -0.109% [at 15.8 µM, active compounds read high] | activity change, negative = cytotoxicity [9] -7.36% [at 15.8 µM] | cytotoxicity increase [10] 1.89% [at 15.8 µM]

O=C1c2ccccc2C(=O)N1SC1CCCCC1
inactive: Potency [2] | Potency [4] | Potency [9]
active: Potency [1] 12.3 µM and 24.5 µM | Potency [3] 24.5 µM | Potency [5] 38.9 µM | Potency [6] 34.6 µM and 34.7 µM | Potency [7] 38.9 µM | Potency [8] 43.6 µM

O=C(O)c1cccc(C(F)(F)F)c1
inactive: Potency [1] | Potency [2] | Potency [3] | Potency [4] | Potency [5] | Potency [6] | Potency [7] | Potency [8] | Potency [9] | Potency [10]

CC(C)(C)c1ccc(C(O)CCCN2CCC(C(O)(c3ccccc3)c3ccccc3)CC2)cc1 (centres undefined)
inactive: Potency [2] | Potency [9]
active: Potency [1] 8.49 µM | Potency [3] 5.35 µM | Potency [4] 21.3 µM | Potency [5] 7.56 µM | Potency [6] 5.35 µM | Potency [7] 8.49 µM | Potency [8] 13.4 µM | Potency [10] 15.1 µM

CC(C)(c1cc(Br)c(OCC(Br)CBr)c(Br)c1)c1cc(Br)c(OCC(Br)CBr)c(Br)c1 (centres undefined)
inactive: Potency [1] | Potency [2] | Potency [3] | Potency [4] | Potency [5] | Potency [6] | Potency [7] | Potency [8] | Potency [9] | Potency [10]

Cc1cc(C(C)(C)C)cc(C)c1CC1=NCCN1
inactive: Potency [1] | Potency [2] | Potency [3] | Potency [4] | Potency [5] | Potency [6] | Potency [7] | Potency [8] | Potency [9] | Potency [10]

C#CC1(O)CC[C@H]2[C@@H]3CCC4=CCCC[C@@H]4[C@H]3CC[C@@]21C (some centres undefined)
active: Potency [1] 24.5 µM and 21.3 µM | Potency [3] 34.7 µM and 19 µM | Potency [4] 17.4 µM and 23.9 µM | Potency [5] 23.9 µM | Potency [6] 17.4 µM and 16.9 µM | Potency [7] 21.3 µM | Potency [8] 24.5 µM and 21.3 µM | Potency [10] 24.5 µM and 21.3 µM
inactive: Potency [2] | Potency [9]

Cc1cccc(C)c1NC(=O)c1ccc(N)cc1
inactive: Potency [1] | Potency [2] | Potency [3] | Potency [4] | Potency [5] | Potency [6] | Potency [7] | Potency [8] | Potency [9] | Potency [10]

ClCCl
inactive: Potency [1] | Potency [2] | Potency [3] | Potency [4] | Potency [5] | Potency [6] | Potency [7] | Potency [8] | Potency [9] | Potency [10]

O=C1CCCCCCCCCCCCCCCO1
active: Potency [1] 24.5 µM | Potency [2] 38.9 µM | Potency [3] 43.6 µM | Potency [4] 43.6 µM | Potency [8] 24.5 µM | Potency [10] 43.6 µM
inactive: Potency [5] | Potency [6] | Potency [7] | Potency [9]

CNc1ccc([N+](=O)[O-])cc1
inactive: Potency [1] | Potency [2] | Potency [3] | Potency [4] | Potency [5] | Potency [6] | Potency [7] | Potency [8] | Potency [9] | Potency [10]

CC(=O)c1ccc(C(C)=O)cc1
inactive: Potency [1] | Potency [2] | Potency [3] | Potency [4] | Potency [5] | Potency [6] | Potency [7] | Potency [8] | Potency [9] | Potency [10]

CC(C)CCOC(=O)/C=C/c1ccccc1
inactive: Potency [1] | Potency [2] | Potency [3] | Potency [4] | Potency [5] | Potency [6] | Potency [7] | Potency [8] | Potency [9] | Potency [10]

c1ccsc1
inactive: Potency [1] | Potency [2] | Potency [3] | Potency [4] | Potency [5] | Potency [6] | Potency [7] | Potency [8] | Potency [9] | Potency [10]

CN(C)Cc1ccccc1O
inactive: Potency [1] | Potency [2] | Potency [3] | Potency [4] | Potency [5] | Potency [6] | Potency [7] | Potency [8] | Potency [9] | Potency [10]
